Results from the supplement of paper PMC10849652.
About 7,900 targets were measured; listed, in parts, are those with a hit and a random draw of the rest. About 0.6% of all pairs of compound and target were hits. A number with no mark means an inactive call.

Assays:
Experiment in all cases: log2 fold change, soluble protein after heating vs DMSO (PISA); higher = thermal stabilisation; K562 cells, 10 uM, 30 min; active = over 0.2 and 3.5 SD of the protein, either way, in both replicates (recomputed)
erlotinib = compound: C#Cc1cccc(Nc2ncnc3cc(OCCOC)c(OCCOC)cc23)c1 [erlotinib]
Summary of the method: (§1)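 Values are thermal stability changes relative to control samples and are taken from duplicates. They are stated as log2 fold changes. Before quantification by TMTpro 16plex LC-MS/MS with equalised channel sums, K562 cells at 2×10^6 cells/mL were treated with 10 μM compound for 30 min, heated in aliquots for 3 min across 48°C-58°C, pooled, extracted in PBS with 0.5% NP-40 at 4°C, and centrifuged at 21,000xg for 90 min to give the soluble supernatant.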

[1] = compound: C/C(=N\NC(=O)C1=CC(=CC=C1)S(=O)(=O)N2CCOCC2)/C3=C(C=CC(=C3)Cl)O
Summary of the method: as §1

[2] = compound: C1=CC(=C(C=C1Cl)C2=NC3=NC=CN=C3C(=N2)NC4=CC=NC=C4)F
Summary of the method: as §1

[3] = compound: C1=CC(=CC=C1C2=NC3=C(N2)C=C(C=C3)C(=O)N)OC4=CC=C(C=C4)Cl
Summary of the method: as §1

[4] = compound: C1=CC2=C(C=CC(=C2)/C=C\3/C(=O)NC(=NCC4=CC=CS4)S3)N=C1
Summary of the method: as §1

[5] = compound: C1=CC2=NC=CN=C2C=C1/C=C/3\C(=O)NC(=O)S3
Summary of the method: as §1

[6] = compound: C1=CC=C(C=C1)C2=NC(=C(N2)C3=CC=NC=C3)C4=CC(=C(C=C4)Cl)O
Summary of the method: as §1

[7] = compound: C1=CC=C2C(=C1)C3=NNC4=CC=CC(=C43)C2=O
Summary of the method: as §1

[8] = compound: C1CCN(C1)C(=O)NC2=CC=CC(=C2)NC3=NC=C(C(=N3)NCCC4=CN=CN4)Br
Summary of the method: as §1

[9] = compound: C1CN(CCC1(CC2=CC=C(C=C2)Cl)N)C3=NC=NC4=C3C=CN4
Summary of the method: as §1

IRAK-1-4 Inhibitor I = compound: C1COCCN1CCN2C3=CC=CC=C3N=C2NC(=O)C4=CC(=CC=C4)[N+](=O)[O-] [IRAK-1-4 Inhibitor I]
Summary of the method: as §1

ibrutinib = compound: C=CC(=O)N1CCC[C@@H](n2nc(-c3ccc(Oc4ccccc4)cc3)c3c(N)ncnc32)C1 [ibrutinib]
Summary of the method: as §1

[10] = compound: CC(=O)c1cnc2ccc(-c3cc(Cl)c(O)c(Cl)c3)nc2c1N[C@H]1CC[C@H](CN(C)C)CC1
Summary of the method: as §1

ralimetinib = compound: CC(C)(C)Cn1c(N)nc2ccc(-c3[nH]c(C(C)(C)C)nc3-c3ccc(F)cc3)nc21 [ralimetinib]
Summary of the method: as §1

[11] = compound: CC(C)(O)CC(=O)NCCn1ccc2ncnc(Nc3ccc(Oc4cccc(C(F)(F)F)c4)c(Cl)c3)c21
Summary of the method: as §1

[12] = compound: CC(C)C1=C2N=C(C=C(N2N=C1)NCC3=CC=CC=C3)NCCCCCCN
Summary of the method: as §1

[13] = compound: CC(C)C[C@@H](C=O)NC(=O)[C@H](CC(C)C)NC(=O)[C@H](CC(C)C)NC(=O)OCc1ccccc1
Summary of the method: as §1

pinometostat = compound: CC(C)N(C[C@H]1O[C@@H](n2cnc3c(N)ncnc32)[C@H](O)[C@@H]1O)[C@H]1C[C@@H](CCc2nc3cc(C(C)(C)C)ccc3[nH]2)C1 [pinometostat]
Summary of the method: as §1

[14] = compound: CC1=C(C(CC(=O)N1)C2=CC=C(C=C2)C(F)(F)F)C(=O)NC3=C(C=C4C(=C3)C=NN4)F
Summary of the method: as §1

[15] = compound: CC1=C(C2=C(C=C1)C(=O)C3=CC=CC=C3N2CCCN)C
Summary of the method: as §1

UniProt O60264, sequence (O60264 whole entry, looked up): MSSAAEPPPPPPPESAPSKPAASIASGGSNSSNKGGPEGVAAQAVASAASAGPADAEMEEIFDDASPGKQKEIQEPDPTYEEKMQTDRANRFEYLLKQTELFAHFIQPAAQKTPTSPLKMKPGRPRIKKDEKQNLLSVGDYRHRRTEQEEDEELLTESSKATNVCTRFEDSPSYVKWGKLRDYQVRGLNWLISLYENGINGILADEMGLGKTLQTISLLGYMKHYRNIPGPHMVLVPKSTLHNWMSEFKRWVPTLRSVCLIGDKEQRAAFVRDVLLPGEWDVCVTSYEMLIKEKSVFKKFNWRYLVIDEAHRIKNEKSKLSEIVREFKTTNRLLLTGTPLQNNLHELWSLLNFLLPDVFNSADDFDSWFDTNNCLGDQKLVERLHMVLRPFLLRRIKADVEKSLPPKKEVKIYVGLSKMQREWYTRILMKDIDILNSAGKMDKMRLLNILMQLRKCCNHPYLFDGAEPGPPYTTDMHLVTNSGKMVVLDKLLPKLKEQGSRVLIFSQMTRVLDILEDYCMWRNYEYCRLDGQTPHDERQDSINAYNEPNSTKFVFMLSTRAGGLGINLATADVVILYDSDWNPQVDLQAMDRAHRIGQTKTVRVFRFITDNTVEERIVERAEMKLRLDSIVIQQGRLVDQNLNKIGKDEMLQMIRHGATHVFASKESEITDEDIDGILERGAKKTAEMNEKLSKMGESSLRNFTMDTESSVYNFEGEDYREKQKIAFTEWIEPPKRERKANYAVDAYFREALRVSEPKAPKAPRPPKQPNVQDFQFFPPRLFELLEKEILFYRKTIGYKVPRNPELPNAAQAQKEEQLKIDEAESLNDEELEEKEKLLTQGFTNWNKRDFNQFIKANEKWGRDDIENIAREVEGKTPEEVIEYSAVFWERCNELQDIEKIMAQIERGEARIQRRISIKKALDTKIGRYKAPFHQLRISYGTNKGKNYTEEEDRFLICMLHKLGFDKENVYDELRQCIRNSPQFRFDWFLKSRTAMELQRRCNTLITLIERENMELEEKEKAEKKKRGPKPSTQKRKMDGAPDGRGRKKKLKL
UniProt Q9NUY8, sequence (Q9NUY8 whole entry, looked up): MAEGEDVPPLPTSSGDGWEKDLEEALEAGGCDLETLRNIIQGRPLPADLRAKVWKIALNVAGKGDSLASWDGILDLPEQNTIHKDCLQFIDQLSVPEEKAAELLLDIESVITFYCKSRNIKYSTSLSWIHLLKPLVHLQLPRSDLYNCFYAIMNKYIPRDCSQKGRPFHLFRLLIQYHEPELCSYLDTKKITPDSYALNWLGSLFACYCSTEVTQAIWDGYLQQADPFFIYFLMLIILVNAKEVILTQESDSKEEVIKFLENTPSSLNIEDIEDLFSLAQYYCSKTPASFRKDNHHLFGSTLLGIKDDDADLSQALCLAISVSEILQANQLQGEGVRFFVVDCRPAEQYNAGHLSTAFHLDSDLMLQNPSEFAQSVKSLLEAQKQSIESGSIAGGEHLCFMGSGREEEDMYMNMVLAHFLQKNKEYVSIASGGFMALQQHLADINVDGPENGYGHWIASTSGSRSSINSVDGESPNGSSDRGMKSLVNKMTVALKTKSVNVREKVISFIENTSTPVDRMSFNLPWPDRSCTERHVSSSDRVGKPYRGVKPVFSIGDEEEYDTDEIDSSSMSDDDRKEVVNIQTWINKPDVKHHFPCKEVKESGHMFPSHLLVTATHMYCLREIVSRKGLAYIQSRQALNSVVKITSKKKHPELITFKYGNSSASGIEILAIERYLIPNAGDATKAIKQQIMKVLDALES
UniProt P53597, sequence (P53597 whole entry, looked up): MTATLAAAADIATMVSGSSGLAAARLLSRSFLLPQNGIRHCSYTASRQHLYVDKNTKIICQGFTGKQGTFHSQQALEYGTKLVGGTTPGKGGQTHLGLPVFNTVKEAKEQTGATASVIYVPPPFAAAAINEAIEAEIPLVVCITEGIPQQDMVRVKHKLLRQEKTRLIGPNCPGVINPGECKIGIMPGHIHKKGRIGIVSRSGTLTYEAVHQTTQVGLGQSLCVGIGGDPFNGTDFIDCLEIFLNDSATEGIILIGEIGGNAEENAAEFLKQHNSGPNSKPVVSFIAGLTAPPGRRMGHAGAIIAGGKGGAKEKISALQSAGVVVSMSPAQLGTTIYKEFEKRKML
UniProt Q15527, sequence (Q15527 whole entry, looked up): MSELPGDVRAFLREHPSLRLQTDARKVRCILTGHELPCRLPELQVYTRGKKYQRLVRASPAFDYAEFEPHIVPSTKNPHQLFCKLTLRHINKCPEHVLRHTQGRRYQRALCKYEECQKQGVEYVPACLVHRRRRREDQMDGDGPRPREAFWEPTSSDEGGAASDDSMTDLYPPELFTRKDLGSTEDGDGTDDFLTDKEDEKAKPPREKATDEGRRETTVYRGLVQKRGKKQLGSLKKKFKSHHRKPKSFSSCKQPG
UniProt P02786, sequence (P02786 whole entry, looked up): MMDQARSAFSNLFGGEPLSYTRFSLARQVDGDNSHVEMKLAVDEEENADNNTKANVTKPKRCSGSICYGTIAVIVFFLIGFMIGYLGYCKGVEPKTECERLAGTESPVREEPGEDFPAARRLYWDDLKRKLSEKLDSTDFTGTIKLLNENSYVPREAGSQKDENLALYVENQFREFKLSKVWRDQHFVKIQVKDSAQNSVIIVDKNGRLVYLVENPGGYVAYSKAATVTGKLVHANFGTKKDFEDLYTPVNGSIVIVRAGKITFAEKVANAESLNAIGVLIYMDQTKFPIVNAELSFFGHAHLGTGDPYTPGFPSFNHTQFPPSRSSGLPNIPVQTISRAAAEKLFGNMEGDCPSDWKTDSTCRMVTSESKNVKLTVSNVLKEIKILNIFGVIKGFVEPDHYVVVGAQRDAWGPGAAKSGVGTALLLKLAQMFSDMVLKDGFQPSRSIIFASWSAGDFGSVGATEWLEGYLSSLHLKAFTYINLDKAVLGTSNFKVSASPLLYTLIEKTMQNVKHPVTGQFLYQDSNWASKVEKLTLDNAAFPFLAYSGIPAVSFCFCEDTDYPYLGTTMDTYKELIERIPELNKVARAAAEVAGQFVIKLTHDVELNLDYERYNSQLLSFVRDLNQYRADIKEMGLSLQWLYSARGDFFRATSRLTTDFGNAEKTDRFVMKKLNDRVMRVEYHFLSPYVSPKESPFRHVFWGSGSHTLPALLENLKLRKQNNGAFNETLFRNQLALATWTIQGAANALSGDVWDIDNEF
UniProt Q16594, sequence (Q16594 whole entry, looked up): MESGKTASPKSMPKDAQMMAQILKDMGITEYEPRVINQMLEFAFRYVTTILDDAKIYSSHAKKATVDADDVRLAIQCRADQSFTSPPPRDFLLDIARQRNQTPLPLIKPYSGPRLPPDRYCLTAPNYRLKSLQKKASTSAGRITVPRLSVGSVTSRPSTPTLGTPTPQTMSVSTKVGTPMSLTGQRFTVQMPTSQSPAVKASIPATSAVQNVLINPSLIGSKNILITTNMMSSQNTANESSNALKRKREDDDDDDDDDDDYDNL
UniProt Q9P289, sequence (Q9P289 whole entry, looked up): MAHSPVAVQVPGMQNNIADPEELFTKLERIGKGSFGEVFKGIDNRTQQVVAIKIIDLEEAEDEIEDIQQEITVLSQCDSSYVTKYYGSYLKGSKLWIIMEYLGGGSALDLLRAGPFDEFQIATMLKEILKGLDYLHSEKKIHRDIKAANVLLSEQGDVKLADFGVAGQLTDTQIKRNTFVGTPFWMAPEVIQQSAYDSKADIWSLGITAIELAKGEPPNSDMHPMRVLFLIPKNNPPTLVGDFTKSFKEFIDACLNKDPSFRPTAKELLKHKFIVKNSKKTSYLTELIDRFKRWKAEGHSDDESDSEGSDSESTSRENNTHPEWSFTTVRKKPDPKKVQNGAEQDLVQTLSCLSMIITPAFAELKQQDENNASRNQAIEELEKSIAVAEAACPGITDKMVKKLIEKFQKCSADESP
UniProt Q96CW6, sequence (Q96CW6 whole entry, looked up): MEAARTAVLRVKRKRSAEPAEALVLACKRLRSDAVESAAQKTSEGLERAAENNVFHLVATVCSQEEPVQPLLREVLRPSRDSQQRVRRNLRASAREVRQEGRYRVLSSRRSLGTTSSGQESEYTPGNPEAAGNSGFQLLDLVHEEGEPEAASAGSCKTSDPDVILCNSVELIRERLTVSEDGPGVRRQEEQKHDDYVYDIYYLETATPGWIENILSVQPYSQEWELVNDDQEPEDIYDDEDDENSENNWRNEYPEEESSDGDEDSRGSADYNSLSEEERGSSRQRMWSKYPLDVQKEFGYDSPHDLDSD
UniProt Q8IWA5, sequence (Q8IWA5 whole entry, looked up): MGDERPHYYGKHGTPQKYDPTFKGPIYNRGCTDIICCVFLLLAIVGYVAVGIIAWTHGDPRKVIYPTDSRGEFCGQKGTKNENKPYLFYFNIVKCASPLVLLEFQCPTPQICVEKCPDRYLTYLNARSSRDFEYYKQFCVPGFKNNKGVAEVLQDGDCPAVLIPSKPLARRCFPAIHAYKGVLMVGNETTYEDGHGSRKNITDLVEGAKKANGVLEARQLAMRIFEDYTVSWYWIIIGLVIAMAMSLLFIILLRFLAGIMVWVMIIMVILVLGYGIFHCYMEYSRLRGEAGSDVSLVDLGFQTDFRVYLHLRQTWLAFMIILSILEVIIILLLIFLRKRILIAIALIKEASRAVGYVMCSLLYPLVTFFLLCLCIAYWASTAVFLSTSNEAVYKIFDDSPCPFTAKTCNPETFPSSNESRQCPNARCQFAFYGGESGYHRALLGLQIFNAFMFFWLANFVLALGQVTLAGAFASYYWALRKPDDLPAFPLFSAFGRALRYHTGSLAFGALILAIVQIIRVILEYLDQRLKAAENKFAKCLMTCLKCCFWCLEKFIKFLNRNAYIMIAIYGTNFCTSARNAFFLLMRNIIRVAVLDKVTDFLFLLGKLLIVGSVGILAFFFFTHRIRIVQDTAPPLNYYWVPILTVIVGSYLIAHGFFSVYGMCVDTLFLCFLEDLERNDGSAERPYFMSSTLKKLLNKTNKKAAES

Target	log2 fold change (erlotinib)	log2 fold change [1]	log2 fold change [2]	log2 fold change [3]	log2 fold change [4]	log2 fold change [5]	log2 fold change [6]	log2 fold change [7]	log2 fold change [8]	log2 fold change [9]	log2 fold change (IRAK-1-4 Inhibitor I)	log2 fold change (ibrutinib)	log2 fold change [10]	log2 fold change (ralimetinib)	log2 fold change [11]	log2 fold change [12]	log2 fold change [13]	log2 fold change (pinometostat)	log2 fold change [14]	log2 fold change [15]
SUCLG1 (UniProt P53597)	0.033	0.027	0.052	-0.004	0.012	-0.017	0.061	-0.017	0.021	0.034	0.048	0.01	-0.018	-0.039	-0.07	-0.058	-0.01	-0.04	-0.017	0.053
TFRC (UniProt P02786)	0.002	0.017	0.022	0.006	0.037	0.027	0.023	-0.011	0.006	0.055	0.058	0.026	-0.023	-0.005	0.001	-0.032	-0.005	-0.02	0.001	-0.03
TBC1D23 (UniProt Q9NUY8)	0.043	0.012	0.047	0.067	0.071	0.021	-0.032	-0.054	-0.036	-0.025	0.062	-0.02	-0.067	0.002	-0.098	-0.45 (active)	0.071	-0.046	0.055	0.01
TARBP1 (UniProt Q13395)	0.015	0.062	0.023	0.027	-0.091	0.065	-0.022	0.012	-0.085	0.019	0.062	-0.007	-0.01	0.003	-0.074	-0.066	0.009	0.041	0.04	0.184
SUPT5H (UniProt O00267)	0.05	0.084	0.065	0.011	0.017	0.021	0.02	0.006	-0.017	0.011	-0.009	-0.068	0.066	-0.009	-0.065	-0.046	0.013	-0.017	-0.035	-0.08
TAMM41 isoform 3 (UniProt Q96BW9)	0.047	0.03	0.058	-0.007	0.061	0.009	0.045	0.007	-0.007	0.056	0.075	0.022	-0.061	-0.04	-0.172	-0.214	0.043	0.015	0.013	0.169
SURF2 (UniProt Q15527)	0.021	-0.067	0.039	-0.03	-0.068	0.113	-0.057	0.027	-0.043	0.009	0.071	0.004	-0.043	-0.117	-0.014	0.131	0.022	0.01	-0.036	-0.238 (active)
STK26 (UniProt Q9P289)	0.058	-0.014	0.195	-0.014	-0.008	0.124	-0.015	-0.08	0.023	0.02	0.03	-0.272 (active)	-0.344 (active)	-0.022	-0.081	-0.071	0.03	-0.019	0.022	-0.07
SLC7A6OS (UniProt Q96CW6)	-0.015	0.018	0.035	-0.039	0.007	0.042	0.045	-0.025	-0.015	0.022	0.018	-0.027	0.046	0.134	-0.032	0.045	-0.019	0.273 (active)	0.014	-0.199
TIMM21 (UniProt Q9BVV7)	0.026	0.068	0.004	-0.008	0.035	-0.001	-0.001	0.081	-0.002	0.021	-0.009	-0.02	-0.026	-0.01	0.011	-0.169	0.099	-0.02	-0.013	0.063
SRSF11 (UniProt Q05519)	0.05	0.191	0.06	0.054	-0.049	-0.003	-0.026	-0.003	-0.129	-0.196	-0.116	-0.014	-0.416 (active)	0.01	-0.049	-0.255	-0.005	-0.016	-0.011	0.026
STARD9 (UniProt Q9P2P6)	0.026	0.117	-0.089	0.119	0.06	0	-0.131	0.005	-0.003	-0.099	-0.121	0.161	0.091	0.068	-0.156	-0.066	0.085	0.083	-0.053	-0.07
TAF9 (UniProt Q16594)	-0.007	-0.003	-0.036	0.014	-0.027	0.019	-0.04	-0.032	-0.024	0.02	-0.029	0.027	0.049	0.025	0.069	0.024	0.112	-0.072	0	-0.005
SMARCA5 (UniProt O60264)	0.103	0.044	-0.058	0.005	-0.012	0.078	0.052	-0.103	-0.109	-0.227	-0.108	-0.135	0.103	0.033	-0.113	-0.025	0.084	0.068	-0.135	-0.97 (active)
SLC44A2 isoform 2 (UniProt Q8IWA5)	0.059	0.028	-0.059	-0.054	0.019	-0.096	0.073	-0.065	-0.105	0.01	0.092	0.055	0.034	-0.128	-0.006	0.296 (active)	-0.047	0.056	-0.078	0.034
TBC1D15 isoform 3 (UniProt Q8TC07)	-0.007	0.075	0.024	-0.029	0.059	0.067	0.029	-0.035	0.016	-0.048	0.235	-0.021	0.009	0.041	-0.082	-0.326 (active)	0.012	0.056	0	-0.01
